# Assay results taken from PubChem BioAssay AID1362 (SRMLSC, 2008).
# In all, about 190,000 compounds went through this assay and about 4,000 (2.1%) were called active. Cut-off read from the data, not from the text of the source: active = inhibition above about 58%; inactive = the rest, inconclusive results apart; tested in S. cerevisiae. For the sample, actives were picked, then their nearest neighbours and some compounds at random.
# Experiment: growth inhibition of WT strain, primary screen, mitochondrial fusion inhibitor project, WT and mutant strains, chemical genetic (AID 1362)
# Conditions: mitochondrial fusion phenotypic screen, at 10 µM
# [1] = WT strain, growth inhibition, stronger effect = higher value
Compound,inhibition [1],inhibition (mutant strain inhibition) [%]
S=C(NCCc1ccccc1)N1CCCCC1,8.05% (inactive),12.7
O=C(Nc1nnc(SCc2ccc(Cl)cc2Cl)s1)C1COc2ccccc2O1 (stereo not given),56.1% (inactive),17.9
CC(=O)Nc1cc(C(=O)O)ccc1S(=O)(=O)c1ccc(Cl)cc1,8.84% (inactive),41.8
Cc1nn(-c2ccccc2)c(Cl)c1C(=O)Nc1ccccc1,24.7% (inactive),-5.62
Brc1ccc2nc(N3CCCC3)sc2c1,14.9% (inactive),19.6
Cc1c(NC(=S)NCc2ccc(F)cc2)cccc1[N+](=O)[O-],5.62% (inactive),3.03
O=C(NC1(C(F)(F)F)NC(=O)N(C2CCCCC2)C1=O)c1ccco1 (stereo not given),-16.6% (inactive),-15.1
CCOc1cc(/C=N/O)cc(Br)c1OC,-2.36% (inactive),-20.3
Cc1ccc(/C=N/NC(=O)COc2ccccc2-c2ccccc2)cc1,93.7% (active),20.8
COc1ccc(CCc2nnc(CCC(=O)NCc3cnn(-c4ccccc4C)c3)o2)cc1,12.2% (inactive),7.75
CC(NC(=S)Nc1ccccc1)C1COc2ccccc2O1 (stereo not given),5.96% (inactive),2.67
CCOC(=O)N1CCN(C(=O)Cn2cnc3ccccc3c2=O)CC1,-8.2% (inactive),-9.03
Cc1cc(C)cc(NS(=O)(=O)c2ccc(Oc3ncc(C(F)(F)F)cc3Cl)cc2)c1,75.5% (active),23.7
O=C(CCCN1C(=O)/C(=C/c2ccccc2)SC1=S)Nc1ccc(O)cc1,-11.2% (inactive),6.5
COc1cccc(CNC(=O)Cc2csc(Nc3nc(=S)[nH]c4ccccc34)n2)c1,2.48% (inactive),7.91
O=C(Nc1cccc(S(=O)(=O)Nc2ccc(Cl)cc2)c1)c1ccc2c(c1)OCCO2,63.7% (active),29.9
Cc1ccc(C(=O)OC2CCCN(C)C2)cc1 (stereo not given),-13.6% (inactive),-3.26
O=[N+]([O-])c1ccccc1N/N=C1\CCc2ccccc21,-0.84% (inactive),3.81
O=C(O)/C=C/c1ccc(S(=O)(=O)N2CCCCCC2)cc1,-9.59% (inactive),10.2
CSc1cccc(NC(=S)N(Cc2ccccc2)Cc2ccccn2)c1,65.9% (active),28.6
COc1ccc2occ(C(=O)c3ccc(N=C(C)N(C)C)cc3)c2c1,6.86% (inactive),8.79
OCCC1CN(Cc2cccc(O)c2)CCN1CCc1ccccc1 (stereo not given),9.78% (inactive),8.67
CN1C(=O)C(CC(=O)Nc2ccccc2)S/C1=N/c1nccs1 (stereo not given),-7.94% (inactive),3.24

Compound,inhibition [1],inhibition (mutant strain inhibition) [%]
Cc1cc(C(=O)CCl)c(C)n1CC1COc2ccccc2O1 (stereo not given),7.72% (inactive),25.4
Cc1cccc(C)c1NC(=O)Nc1ccccc1-n1ccnc1,0.23% (inactive),6.61
Oc1ccc(CNc2ccccc2O)cc1,62% (active),57.4
O=C(C1CCCO1)N1CCN(C(=S)Nc2cccc(Cl)c2)CC1 (stereo not given),-4.05% (inactive),25.8
CCCOc1ccc(C(=O)NCCc2ccccc2)cc1,-6.25% (inactive),-16.2
CCOC(=O)N1CCN(S(=O)(=O)c2cc(Br)cc3c2N(C(=O)C2CC2)CC3)CC1,-4.28% (inactive),4.16
OC(c1nnc(-c2ccccc2)o1)c1cccs1 (stereo not given),-15.8% (inactive),5.68
CC(Sc1nncn1C)C(=O)Nc1cc(C(F)(F)F)ccc1N1CCOCC1 (stereo not given),-29% (inactive),-7.18
O=C(NC1CC1)c1ccc(-c2ccccc2)cc1,-18.3% (inactive),8.3
CC(C)(CNC(=O)c1cc(=O)[nH]c2ccccc12)N1CCOCC1,-13.2% (inactive),-2.01
Cc1nn(Cc2ccccc2)c(C)c1C(=O)NCCN1C(=O)S/C(=C\c2ccc(F)cc2)C1=O,0.77% (inactive),0.61
Cc1nnc(SCC(=O)NCc2ccccc2)s1,9.71% (inactive),1.45
COc1cc(SC#N)ccc1N=Cc1c(C)[nH]n(-c2ccc(C)cc2)c1=O,81.4% (active),11.6
c1ccc2c(c1)OCC(c1nn3cnnc3s1)O2 (stereo not given),15.5% (inactive),14.4
NS(=O)(=O)c1ccc(CCNC(=S)Nc2ccc(S(N)(=O)=O)cc2)cc1,-5.98% (inactive),-14.5
CC1(C)C2CCC1(C)C(OC(=O)CCn1ccnc1)C2 (stereo not given),-4.41% (inactive),-8.76
O=C(COc1ccc(Cl)cc1[N+](=O)[O-])N1CCCCC1,1.62% (inactive),-14.6
Cc1cc(C)c2nc(NC(=O)c3ccc4c(c3)OCO4)sc2c1,14.1% (inactive),-21.7
CC(C)(c1ccccc1)c1ccc(OCCN)cc1,79.8% (active),43.4
COc1cccc(C2c3[nH]c4ccccc4c3CCN2Cc2cccc(C)n2)c1 (stereo not given),40.2% (inactive),33.8
COC(=O)c1sc2ncccc2c1OCc1ccc(Cl)cc1Cl,12.8% (inactive),-2.97
CC1CCN(C(=S)c2cccc([N+](=O)[O-])c2)CC1,7.85% (inactive),23
CCCn1c(C(O)c2ccc(OCC)cc2)nc2ccccc21 (stereo not given),16.9% (inactive),18.6

Compound,inhibition [1],inhibition (mutant strain inhibition) [%]
Cc1ccc(NC(=O)N2CCC(c3nc4c(nnn4Cc4c(F)cccc4Cl)c(=O)[nH]3)CC2)cc1,-0.04% (inactive),3.09
Cc1ccc(C2=Nc3c(ccc4ccccc34)C(c3ccncc3)=NN2)cc1,67.9% (active),45.6
N#Cc1c(N)nc2c(c1N)CC(C(F)(F)F)O2 (stereo not given),-7.69% (inactive),1.1
COc1cc(C)c(S(=O)(=O)N2CCOCC2)c(C)c1C,-12.4% (inactive),-18.1
Cc1nc2sc(C(=O)c3ccccc3)c(N)c2c2c1CCCC2,66.8% (active),35.7
COc1ccc(Cl)cc1NC(=O)CN(C)Cc1ccc(OC)c(OC)c1,13.3% (inactive),10.6
Fc1ccc(COc2cccc(-c3n[nH]c(=S)o3)c2)cc1,-4.32% (inactive),-2.8
CC(C)c1ccc(N2CCN(C(=O)c3ccccc3NC(=O)/C=C(\C(=O)O)c3ccccc3)CC2)cc1,71% (active),37.8
O=C(Nc1nnc(C2COc3ccccc3O2)o1)c1ccc(F)cc1 (stereo not given),62.7% (active),52.9
COc1cc(C)c(Cl)cc1S(=O)(=O)n1ccnc1,3.86% (inactive),-5.05
OC(COc1ccc(CN2CCSCC2)cc1)CN1CCCCC1 (stereo not given),-6.41% (inactive),3.34
COc1ccccc1CNC(=O)C1Cc2ccccc2C(=O)O1 (stereo not given),-29.6% (inactive),-2
CCC1(C)Cc2c(sc3[nH]c(=S)n(Cc4ccccc4)c(=O)c23)CO1 (stereo not given),71% (active),-13.6
c1cncc(-c2nnc3n2C2(CCCCC2)Cc2ccccc2-3)c1,11.9% (inactive),5.15
Cc1ccnc(N2CCC(C(=O)NC3CCCCCC3)CC2)n1,-13.5% (inactive),-18.9
COc1ccc(N2CCN(CCNC(=O)c3nnc(Cc4c(F)cccc4Cl)o3)CC2)cc1,82.5% (active),-0.13
O=C(C1CC1)N1CCN=C1SCc1ccc(Cl)cc1,22.2% (inactive),20.3
COc1ccc(-n2c(C)cc(C(=O)CSc3nnc(-c4cccs4)o3)c2C)cc1,4.34% (inactive),23
Cc1ccsc1C(=O)N/N=C/c1ccc([N+](=O)[O-])cc1,-11.5% (inactive),-7.32
COc1ccc(NC(=O)COc2ccc(C(=O)OCC(=O)N(C)C3CCS(=O)(=O)C3)cc2OC)cc1 (stereo not given),-3.64% (inactive),1.53
COc1ccc(/C=N/NC(=O)CNC(=O)c2ccc(S(=O)(=O)N3CCCC3)cc2)c(OC)c1,7.02% (inactive),8.18
Cc1nn(C)cc1/C=N/NC(=O)c1sc2ccccc2c1Cl,-10.9% (inactive),2.17
O=C(c1ccco1)N1CCN(C(=O)C2c3ccccc3Oc3ccccc32)CC1,71.1% (active),6.75

Compound,inhibition [1],inhibition (mutant strain inhibition) [%]
COCCN(C(=O)c1ccccc1F)c1c(N)n(Cc2ccccc2)c(=O)[nH]c1=O,4.27% (inactive),0.13
COC(=O)c1sccc1NC(=O)c1csc2c1CCCC2,71.3% (active),48.8
COc1cccc(NC(=S)NCc2ccccn2)c1,-0.62% (inactive),6.49
Cn1nnnc1SCC(=O)NNC(=O)c1ccc(Br)cc1,-19.9% (inactive),0.05
Cc1cccc(NC(=O)c2nnn(-c3cccc(C(F)(F)F)c3)c2N)c1,-4.08% (inactive),-7.16
COC(=O)CSc1nccc(-c2cccs2)n1,-15.2% (inactive),12.6
CCN(CCCNC(=O)CSc1cc(=O)n(C)c2cc(Cl)ccc12)Cc1ccccc1,-10.6% (inactive),-11.8
COc1cccc(NC(=S)N(Cc2ccc(C)cc2)Cc2ccccn2)c1,4.22% (inactive),20.6
COC(=O)C1=C(C)N(C)C(=S)NC1c1cc(OC)ccc1OC (stereo not given),4.73% (inactive),3.84
O=C(Nc1cccc(O)c1)c1ccc(C(=O)c2ccccc2)o1,-18.9% (inactive),0.34
COCCCNC(=O)Cn1c(=O)n(Cc2ccccc2Cl)c(=O)c2cc(OC)c(OC)cc21,-6.28% (inactive),4.75
Cc1ccnc(NC(=O)CCC(=O)N(CC(=O)NCc2ccccc2)Cc2ccco2)c1,-6.89% (inactive),16.9
CC(=O)c1ccc(Oc2cc(C)nc(-n3nc(C)cc3C)n2)cc1,-3.85% (inactive),8.66
CC(/C=C/c1ccccc1)=N\NC(=O)C1CC1(C)c1ccccc1 (stereo not given),71.7% (active),59.3
CSc1ccccc1NC(=O)CN(C)CC(=O)Nc1ccc(Cl)cc1[N+](=O)[O-],70% (active),21.8
C/C(=N\NC(=S)NCc1ccccc1)C1CCCCC1,47.2% (inactive),53.3
Cc1ccc(Nc2c(F)c(F)c(F)c(F)c2C(=O)O)c(C)c1,-0.48% (inactive),-18
CCCCc1nnc(NC(=O)CSc2nc(N)cc(=O)[nH]2)s1,-9.03% (inactive),-14.2
COC(=O)c1ccc(C2C3=C(Nc4nnnn42)c2ccccc2OC3)cc1 (stereo not given),98.5% (active),-8.54
CCn1ccnc1CN1CCCC(C(=O)c2ccc3c4c(cccc24)CC3)C1 (stereo not given),42.3% (inactive),36.2
C=CCn1c(N)c(S(=O)(=O)c2cccs2)c2nc3ccccc3nc21,-1.23% (inactive),0.9
